MenB inh: blocks the Mycobacterium tuberculosis MenB enzyme; P9WNP5; MenB enzyme assay, absorbance read-out; inhibition, % (test concentration not listed); actives 0.43% (n = 100,000); AID 540299; in the data active = inhibition above about 21%, passing the limit was not always enough
Target sequence (P9WNP5 whole entry, looked up): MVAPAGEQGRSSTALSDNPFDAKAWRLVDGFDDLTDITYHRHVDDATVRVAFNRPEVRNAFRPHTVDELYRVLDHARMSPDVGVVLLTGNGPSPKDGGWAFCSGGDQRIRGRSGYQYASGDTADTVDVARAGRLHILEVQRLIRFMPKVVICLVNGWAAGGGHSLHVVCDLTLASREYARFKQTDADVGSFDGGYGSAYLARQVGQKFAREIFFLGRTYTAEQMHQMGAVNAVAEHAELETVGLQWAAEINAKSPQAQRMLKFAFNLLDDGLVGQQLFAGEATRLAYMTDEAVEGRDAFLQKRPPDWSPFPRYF
MbtI inh: inhibitors of Mycobacterium tuberculosis siderophore enzyme MbtI. purified MbtI enzyme, fluorescence intensity read-out. P9WFX0. inhibition, % (test concentration not listed). actives 0.89% (n = 100,000). AID 493033; in the data active = inhibition mostly above about 56%, no sharp cut-off; inactive = mostly below about 77%
PV pol inh: poliovirus RNA polymerase inhibition. P03300. poliovirus polymerase elongation, fluorescence polarization; active compounds read low. % elongation, % (compound at 16.7 µg/mL). actives 0.66% (n = 150,000). AID 588519; in the data active = % elongation below about 90%
AID504770: growth inhibitors of E. coli YBA685 in a screen for V. cholerae RctB (chromosome II replication) inhibitors; E. coli YBA685 rctB-dependent plasmid, OD600 growth, 3 h; active compounds read low; z-score (test concentration not listed); actives 0.27% (n = 130,000); AID 504770; in the data active = z-score below about -2, passing the limit was not always enough
An asterisk follows results filed as active; ! = not confirmed by another sample. Shown are actives, neighbours in structure and some others; about 1.4% of the full set was active somewhere.

Results for NC(=O)c1c(NC(=O)c2noc3c2CCCC3)sc2c1CCCC2 ?
PV pol inh: 69*

How did CC1=NN(c2ccccc2)C(=O)/C1=C/c1ccc(-c2ccccc2)o1 do in these assays?
MenB inh: 7; MbtI inh: 1; PV pol inh: 99; AID504770: 0.85

Results for O=C(Cc1n[nH]c(=O)c2ccccc12)N1CCc2ccccc2C1 ?
MenB inh: -11; MbtI inh: -6; AID504770: -0.55

How did COc1ccc(CNCCN2CCOCC2)cc1 do in these assays?
MenB inh: 28*; MbtI inh: 4; PV pol inh: 102; AID504770: -0.4

How did Cc1cc(=S)[nH]c2ccccc12 do in these assays?
MenB inh: -40; MbtI inh: 61*; PV pol inh: 104; AID504770: 1

What do the screens show for `S=C(SN1CCOCC1)N1CCOCC1`?
MenB inh: -69; PV pol inh: 77*; AID504770: -0.55

Results for COc1ccccc1OCCn1c(=O)c2cc3c(=O)n(CCOc4ccccc4OC)c(=O)c3cc2c1=O ?
AID504770: 0.25

What do the screens show for `COCCNC(=S)N1CCn2c1nc1ccccc12`?
MenB inh: -3; MbtI inh: 84*; PV pol inh: 91; AID504770: 0.1

How did CN(C(=O)CSc1nncn2c1cc1sccc12)c1ccccc1 do in these assays?
MenB inh: 33*; MbtI inh: 6; PV pol inh: 98; AID504770: -0.5

How did Cc1ccccc1N1CCN(C(=O)c2c(C)oc3cc4c(C(=O)N5CCN(c6ccccc6C)CC5)c(C)oc4cc23)CC1 do in these assays?
MenB inh: 0; MbtI inh: -2; PV pol inh: 103; AID504770: -3.3*

How did CC(=O)N1N=C(c2cc3ccccc3o2)OC1c1c(C)[nH]c(=O)[nH]c1=O (configuration not stated) do in these assays?
MenB inh: -3; MbtI inh: 110; PV pol inh: 98; AID504770: -0.1

What do the screens show for `Cc1ccc(S(=O)(=O)N(C)c2c(C)ccc(S(=O)(=O)n3nc(C)cc3C)c2C)cc1`?
MenB inh: 39*; MbtI inh: -4; PV pol inh: 101; AID504770: 0.2

Results for Cc1ccc(NC(=S)C(C#N)C(N)=O)cc1Cl (configuration not stated) ?
MenB inh: -1; MbtI inh: 74*; PV pol inh: 102; AID504770: -0.6

How did CN(C)CCCNc1nn2c(=O)c3ccccc3nc2c2ccccc12 do in these assays?
MenB inh: -4; MbtI inh: -103; PV pol inh: 82*; AID504770: -0.05

How did COc1ccc(OCCSc2nc3ccccc3n2CC(=O)N2CCOCC2)cc1 do in these assays?
PV pol inh: 107

What do the screens show for `O=C(O)c1ccc2c(c1)ncn2C1CCCCC1`?
MenB inh: 1; MbtI inh: -6; PV pol inh: 104; AID504770: 0.8

What do the screens show for `Cc1sc2nc(CCl)[nH]c(=O)c2c1-c1ccccc1`?
MbtI inh: 82*; PV pol inh: 89*; AID504770: 0.5

What do the screens show for `N#Cc1ccc(CSc2nnnn2C2CC2)cc1`?
MenB inh: -18; MbtI inh: -9; PV pol inh: 35*; AID504770: -0.3

How did COC(=O)C12CC3CC(CC(C(=O)OC)(C1)C3=O)C2=O do in these assays?
MenB inh: -3; MbtI inh: 3; PV pol inh: 103; AID504770: 1.8

What do the screens show for `O=C(Cc1ccccc1)Nc1sc2c(c1C(=O)Nc1ccccc1Cl)CCCC2`?
PV pol inh: 85*

What do the screens show for `O=c1oc2cc(Cl)c(O)c(Cl)c2s1`?
MenB inh: -53; MbtI inh: 99*; PV pol inh: 102; AID504770: -0.8

Results for COc1ccc(C(CNc2ncnc3sccc23)N2CCCC2)cc1 (configuration not stated) ?
MenB inh: -13; MbtI inh: 6; PV pol inh: 112; AID504770: 0.35

What do the screens show for `Cc1ccc(NC(=O)C2CC(=O)NC3=C2C(=O)CC(C)(C)C3)cc1C` (configuration not stated)?
MenB inh: -8; MbtI inh: 0; PV pol inh: 99; AID504770: -0.55

What do the screens show for `Cc1ccc(S(=O)(=O)N2CCCCC2C(=O)NC(C)c2ccc3c(c2)OCCO3)cc1` (configuration not stated)?
MenB inh: -28; MbtI inh: -13; PV pol inh: 101; AID504770: -2.1*

How did O=C(CN1CCCC1)Nc1cc(C(F)(F)F)cc(C(F)(F)F)c1 do in these assays?
AID504770: -0.1

What do the screens show for `O=C1C=CC(=O)N1c1cccc2ccccc12`?
MbtI inh: 89*; PV pol inh: 101; AID504770: -0.6

What do the screens show for `CCOc1cc(C(=S)N2CCOCC2)ccc1OC`?
MenB inh: -21; PV pol inh: 65*; AID504770: -1.2

Results for Oc1nc2ccccn2c1-c1c(O)nc2ccccn12 ?
MbtI inh: 6; PV pol inh: 21*; AID504770: 1.6

Results for NC1=CC(=O)c2ccccc2C1=O ?
MenB inh: -66; MbtI inh: 66; PV pol inh: 88*; AID504770: -2.4*

How did N#Cc1ccc(CSCCN2C(=O)c3ccccc3C2=O)cc1 do in these assays?
MenB inh: -2; MbtI inh: 9; PV pol inh: 99; AID504770: 0.5

Results for CCn1cc(C(=O)N2CCN(c3ccc(F)cc3)CC2)c(=O)c2cc(S(=O)(=O)N(C)C3CCCCC3)ccc21 ?
PV pol inh: 107

How did COc1cccc(C2=C(C(C)=O)Sc3nncn3N2C(C)=O)c1 do in these assays?
PV pol inh: 87*

What do the screens show for `CC1=C(C(=O)Nc2ccc(C(=O)O)cc2)SCCO1`?
MenB inh: -7; MbtI inh: 1; PV pol inh: 99; AID504770: 0.45

What do the screens show for `COc1cc(CNC(C)(C)C)ccc1OCC(=O)NC(C)(C)C`?
MenB inh: -5; MbtI inh: -26; PV pol inh: 105; AID504770: 0.05

How did NNC(=O)Cc1ccccc1 do in these assays?
MenB inh: -11; MbtI inh: -5; PV pol inh: 103; AID504770: 1.2

What do the screens show for `CCn1c(N)c(C(=O)NCC2CCCO2)sc1=S` (configuration not stated)?
MenB inh: -19; MbtI inh: 82*; PV pol inh: 96; AID504770: 0.05

Results for CCNC(=O)CSc1nnc(-c2cc(OC)c(OC)c(OC)c2)o1 ?
MenB inh: 0; MbtI inh: 0; PV pol inh: 105; AID504770: -6.1*

How did Cn1c(=O)[nH]c2nncnc2c1=O do in these assays?
MenB inh: -152; MbtI inh: 6; PV pol inh: 43*; AID504770: -1.7

What do the screens show for `CN(C(=S)NCc1ccc2c(c1)OCO2)C1CCS(=O)(=O)C1` (configuration not stated)?
MenB inh: -1; MbtI inh: 84*; PV pol inh: 88*; AID504770: -0.6

Screening data (PubChem BioAssay)
